The campaign covered roughly 3,300 compounds. About 50 (2%) were called active.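 Rule for the calls: active = concentration giving half-maximal inhibition at or below 20 micromolar; inactive = half-maximal concentration above 20 micromolar, or not dose tested.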 Only a sample is shown. Entries with a potency or affinity are not part of this list.
Assay: cytotoxicity toward Jurkat T cells, primary screen, cell-based, Jurkat E6.1, NIH starter set (AID 364);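 note: 100% = cells treated with 4 µM doxorubicin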
Conditions: Jurkat E6.1 viability, ATP luminescence, 48 h; at 4 µM; hits give high values

Row | Structure (SMILES) | inhibition
1 | CCCOc1ccc(N2C(=O)CC(N(CCC)C(=O)CCC(=O)O)C2=O)cc1 (stereo not given) | -0.8% (inactive)
2 | COc1cccc(/C(O)=C2/C(=O)C(=O)N(CCN(C)C)C2c2ccc(Br)cc2)c1 (stereo not given) | -1.9% (inactive)
3 | CCOc1ccc(Br)cc1CC(=O)O | 13.6% (inactive)
4 | O=C(C(c1ccccc1)N1CCOCC1)N1CCOCC1 (stereo not given) | -13.4% (inactive)
5 | Cc1cc2c(c(=O)n1Cc1ccccn1)C(c1ccc3c(c1)OCO3)C(C#N)=C(N)O2 (stereo not given) | -0.2% (inactive)
6 | CCCCCOc1ccc(Cl)cc1CN1CCOCC1 | -0.4% (inactive)
7 | COc1cccc(C2/C(=C(\O)c3ccc(OC)c(OC)c3)C(=O)C(=O)N2c2cc(C)on2)c1 (stereo not given) | -14.4% (inactive)
8 | Cc1cc(C)nc(N(C#N)S(=O)(=O)c2ccccc2Cl)n1 | 1% (inactive)
9 | COc1ccc(NC(=O)CSC2=C(C#N)C(c3ccco3)C3=C(CCCC3=O)N2)c(OC)c1 (stereo not given) | 1.6% (inactive)
10 | COc1ccc(OC)c(NC(=O)CSC2=C(C#N)C(c3ccco3)C3=C(CCCC3=O)N2)c1 (stereo not given) | 4.8% (inactive)
11 | Cc1c(N2C(=O)SC(CC(=O)O)C2=O)c(=O)n(-c2ccccc2)n1C (stereo not given) | -2.7% (inactive)
12 | CC(=O)C1(C)OC(N)=C(C#N)C(c2ccccc2)C1(C#N)C#N (stereo not given) | 5.6% (inactive)
13 | COc1ccc(N2C(=O)C3C(C2=O)C2C=CC3C23CC3)c(OC)c1 (stereo not given) | 0.8% (inactive)
14 | COc1ccccc1NC(=O)Nc1nnc(C(C)C)s1 | 9.4% (inactive)
15 | c1ccc(-c2nnc3n2N=C(c2ccc4c(c2)OCO4)CS3)nc1 | -6.9% (inactive)
16 | COc1ccc(OC)c(C2=Nn3c(nnc3C3CCCCC3)SC2)c1 | 5.2% (inactive)
17 | CC(=O)[C@H]1[C@@H]2C(=O)N(c3cccc(Cl)c3)C(=O)[C@@H]2[C@H]2c3ccccc3C=CN21 | -1.9% (inactive)
18 | CCOC(=O)CNS(=O)(=O)c1cc(-c2nn(C)c(=O)c3ccccc23)ccc1C | 1.1% (inactive)
19 | C=C(C)CC1N(c2cccc(OC)c2)C(=O)[C@@H]2C(C(=O)O)[C@H]3C=C[C@@]12O3 (stereo not given in full) | 5.9% (inactive)
20 | CCCCOc1ccc(C(=O)Nc2ccc(N3CCN(C(C)=O)CC3)cc2)cc1 | 6.7% (inactive)

Row | Structure (SMILES) | inhibition
21 | N#CC1=C(N)NC(SCc2ccc(Cl)cc2)=C(C#N)C12CCCCC2 | 7.9% (inactive)
22 | COc1ccc(C(=O)CSC2=C(C#N)C3(CCCCC3)C(C#N)=C(N)N2)cc1 | 4.2% (inactive)
23 | Cc1csc(SCCn2c(Br)nc3c2c(=O)[nH]c(=O)n3C)n1 | -4.7% (inactive)
24 | N#CC1=C(N)C(C#N)(C#N)[C@H](c2ccncc2)[C@H]2CN(C(=O)OCc3ccccc3)CC=C12 | 2.4% (inactive)
25 | COCCOC(=O)c1c(C)nc(SCC(=O)Nc2ccc(C)cc2)c(C#N)c1-c1ccco1 | 13.5% (inactive)
26 | O=C(CSc1nnc(-c2ccco2)c(-c2ccco2)n1)Nc1ccccc1 | 0.1% (inactive)
27 | C=CCN(C)CCCNC(=O)/C=N/O | 2.4% (inactive)
28 | CN(CCOC(=O)c1ccc2c(c1)OCCO2)Cc1ccccc1 | -9.3% (inactive)
29 | O=C(CC(c1ccco1)S(=O)(=O)c1ccccc1)c1ccc(F)cc1 (stereo not given) | -1% (inactive)
30 | COc1cc(-c2nn3c(-c4cccnc4)nnc3s2)cc(OC)c1OC | 3.2% (inactive)
31 | c1cncc(-c2nnc3sc(-c4ccco4)nn23)c1 | 7.6% (inactive)
32 | Cc1c(NS(=O)(=O)c2cccc3nsnc23)c(=O)n(-c2ccccc2)n1C | -5.3% (inactive)
33 | CCN(CC)CCN1C(=O)C(O)=C(C(C)=O)C1c1ccc(OC)c(OC)c1 (stereo not given) | -15.9% (inactive)
34 | Cn1c(=O)cc(NCc2ccccc2)[nH]c1=O | -8.6% (inactive)
35 | Cc1ccc2cc(CNC(C)(C)C)c(=O)[nH]c2c1 | 7.6% (inactive)
36 | CCc1c(C)c(C#N)c2nc3ccccc3n2c1-n1nc(C)cc1C | -5.3% (inactive)
37 | COCc1cc(C)nc(SCC(=O)Nc2ccc(C)c(C)c2)c1C#N | -5.4% (inactive)
38 | CCc1nc2c(sc3nc(N4CCOCC4)c4c(c32)CC(C)(C)OC4)c(=O)o1 | -2% (inactive)
39 | CN(C)CCCN1C(=O)C(=O)/C(=C(/O)c2ccccc2)C1c1ccccn1 (stereo not given) | 8.4% (inactive)
40 | CCOc1ccc(C2=Nn3c(nnc3-c3cccnc3)SC2)cc1 | 2.1% (inactive)

Row | Structure (SMILES) | inhibition
41 | COc1ccc(C2=Nn3c(nnc3-c3cccnc3)SC2)cc1OC | -8.2% (inactive)
42 | COc1ccc(OC)c(C2=Nn3c(nnc3-c3ccco3)SC2)c1 | -10.8% (inactive)
43 | Cc1cccc(-c2nnc3n2N=C(c2ccccc2)CS3)c1 | 13.9% (inactive)
44 | CCOc1ccc(-c2nnc3sc(-c4ccccc4OC)nn23)cc1 | 1.2% (inactive)
45 | c1ccc(C2=Nn3c(nnc3-c3ccccn3)SC2)cc1 | -9.2% (inactive)
46 | CCOc1ccc(C2=Nn3c(nnc3-c3ccccn3)SC2)cc1 | 2.6% (inactive)
47 | COc1ccc(C2=Nn3c(nnc3-c3ccccn3)SC2)cc1OC | 2.3% (inactive)
48 | CC1(C)CC(=O)C2=C(C1)N(CC1CCCO1)C(=O)C2(O)C(F)(F)F (stereo not given) | 7.7% (inactive)
49 | COc1ccc(-c2nc3n(n2)C(=O)CC(c2ccco2)S3)cc1 (stereo not given) | -1.6% (inactive)
50 | Cc1cc(NCC2CCCO2)n2c(nc3ccccc32)c1C#N (stereo not given) | 15.2% (inactive)
51 | CCOC(=O)NC(Nc1sc2c(c1C(N)=O)CCCC2)(C(=O)OCC)C(F)(F)F (stereo not given) | 2.5% (inactive)
52 | CC(C)c1cc(NCCN2CCOCC2)n2c(nc3ccccc32)c1C#N | 14.6% (inactive)
53 | O=P(Cc1nnco1)(c1ccccc1)c1ccccc1 | 1% (inactive)
54 | CC(=O)Oc1ccccc1C1OCCN1C(C)=O (stereo not given) | -17.2% (inactive)
55 | Cc1ccc2nc(C(F)(F)F)c(C#N)c(N)c2c1 | 11.8% (inactive)
56 | C/C(NC(=O)c1ccccc1F)=C1\C(=O)C[C@@H]2[C@H]1C2(C)C | -12.7% (inactive)
57 | Cc1ccc(S(=O)(=O)NC(=O)NCc2ccc3c(c2)OCO3)cc1 | 7.5% (inactive)
58 | CCN=C1SC(C(=O)Nc2ccc(Cl)c(Cl)c2)CC(=O)N1CC (stereo not given) | -3.4% (inactive)
59 | O=C(OCCN1CCOCC1)c1ccc(OCCN2CCOCC2)cc1 | -3.3% (inactive)
60 | Cn1c(/C(C#N)=C/Nc2ccccn2)nc2ccccc21 | -8.5% (inactive)
